Results on 54 compounds are retold here after ChEMBL document CHEMBL4513216, “Probing the Open Global Health Chemical Diversity Library for Multistage-Active Starting Points for Next-Generation Antimalarials” (ACS Infect Dis, 2020).

The campaign covered roughly 65,000 compounds. About 2,100 (3.2%) showed an effect of 50% or more. The median lay at about -52%. The sample holds strong results, similar compounds and a random draw of the others, so the mix is not that of the screen.

For the experiment, the system named is Plasmodium falciparum. In words: Screen against P. falciparum Asexual Blood Stage (ABS), at 5uM. The format is functional, Dd2. As to conditions: tested at 5 uM.
Take `Cc1ccc(CN(CCCN2CCOCC2)Cc2cnn(C)c2)o1`: the INHIBITION was -2.55%.
To `Cc1noc(C(C)C)c1C(=O)NCc1cccc(CN(C)C)c1` belongs -13.6%; to `COCC1CC2(CCN(C(C)=O)CC2)CN1Cc1csc(C)n1` (centres undefined), -7.46%; to `COc1ccccc1-c1ccc(C(=O)N2C[C@@H]3CC[C@H]2CN(C)C3)cc1`, -93.3%.
In the case of `CCCc1ccc(S(=O)(=O)Nc2ccc(=O)n(C)c2)cc1`, the INHIBITION is listed as -53.7%.
As to `c1coc(-c2noc(CN3CCCC(Cn4cncn4)C3)n2)c1` (centres undefined), the INHIBITION was -29%.
To `CN(C)C(=O)NCc1ncn2c1CN(Cc1cccs1)CCC2` belongs -61.4%.
On to `CC(C)(CNC(=O)CCOc1cccc(F)c1)C(N)=O`, for which the INHIBITION is recorded as -172%.
`O=C(NC1CCC1)[C@H]1C[C@H]2CN(CC3CC3)C[C@@H]1O2`: the INHIBITION was -98%.
With `Cc1csc2c(N3CCC(NCCc4ccnn4C)CC3)ncnc12`, the INHIBITION was -18.8%.
Consider `Cc1nc(C(=O)NCCS(=O)(=O)N2CCCC2)cs1`, for which the INHIBITION is -31.8%.
Regarding `Fc1ccc(CN2C[C@@H]3OCCN(CC4CCCO4)[C@@H]3C2)cc1` (some centres undefined), the INHIBITION is on record as -2.84%.
For the compound `Clc1cc(NCc2ccncc2)nc2[nH]ccc12`, the INHIBITION is 64.9%.
With `Cc1cc(N(C)CCN(C)C)n2nc(C)cc2n1`, the INHIBITION is -113%.
For `c1ccc(CN2CCc3ncnc(-c4cccnc4)c3CC2)nc1` the value was -71.1%; for `COc1ccc(NC2(C(=O)N3CCn4cncc4C3)CCCC2)cc1`, -27.6%.
For the compound `Cc1cccc(N2CCN(C(=O)Nc3cnn(CC(N)=O)c3)CC2)c1`, the INHIBITION is recorded as -67.3%.
To `CC(C)(C)NS(=O)(=O)c1ccccc1CNCc1ccccc1` belongs 43.3%; to `COCC(=O)N1CCCC1c1ccc(C(=O)NCCN2CCCCC2)s1` (centres undefined), -139%.
On to `Cn1nc(N2CCCC(C(=O)Nc3nc4ccccc4[nH]3)C2)ccc1=O` (centres undefined), for which the INHIBITION came to -105%.
To `O=C(NC1CCC1)[C@H]1CCS(=O)(=O)[C@@H]2CN(CCc3ccccc3)C[C@H]12` belongs -96.2%; to `CC(C)(C)c1cc(CN2C[C@@H]3CC[C@H]2CN(Cc2cscn2)C3)n[nH]1`, 20.1%.
Turning to `Cc1nn(C)c(N2CCOCC2)c1CNCc1ccc2c(c1)OCO2`, the INHIBITION came to 64.5%.
To `CC(C)n1ccnc1CN1CCCN(C(=O)c2cc(Cl)c[nH]2)CC1` belongs 39%; to `Cc1ocnc1C(=O)N1CCCC1c1ccc(C(=O)N2CCSCC2)s1` (centres undefined), -154%; to `c1ccc(-c2nc3c(c(NCCn4cccc4)n2)CCNCC3)nc1`, -0.552%.
In the case of `Cc1csc(N2CCN(C(=O)C3(C#N)CCCC3)CC2)n1`, the INHIBITION came to -111%.
Consider `CN1CCC2(Cc3ccccc3CN(C(=O)CCN)C2)C1` (centres undefined), for which the INHIBITION is on record as -100%.
To `CCc1nnc(Nc2cccc(C3CCN(S(=O)(=O)N(C)C)CC3)n2)s1` belongs 7.99%; to `COCCn1c2c(ccc1=O)CC(NCc1cnn(C)c1)CC2` (centres undefined), -23.6%; to `Cc1sc2nc(CCN)nc(N3CCS(=O)(=O)CC3)c2c1C`, -119%.
To `CCn1c(CN(C)Cc2csc(C)n2)nc2cc(F)ccc21` belongs 61%; to `Cc1c(CN2CC[C@@H](N3CCC(O)CC3)[C@H](O)C2)[nH]c2ccc(F)cc12`, -21.9%.
For the compound `CS(=O)(=O)NC[C@H]1Cn2c(-c3ccc(Cl)cc3)cnc2CO1`, the INHIBITION is given as 57.1%.
Regarding `COCC(=O)N(C)Cc1nc(N2CCCC2)ncc1-c1ccncc1`, the INHIBITION is reported as -9.28%.
Consider `COc1cccc(CNC2CCc3ccc(C)cc32)n1` (centres undefined), for which the INHIBITION came to 60.8%.
Turning to `CCc1csc(C2CCCN(C(=O)c3ncccn3)C2)n1` (centres undefined), the INHIBITION was -94%.
As to `CCC(NC(=O)COC)c1ccccc1OCC(=O)N1CCCC1` (centres undefined), the INHIBITION was -191%.
Take `Cc1ccc(-c2nn(C)c(C(=O)O)c2Br)cc1`: the INHIBITION is -38.6%.
In the case of `CCN(CC)C(=O)C1CCN(c2ccc(Cl)cc2C#N)CC1`, the INHIBITION was -147%.
`COc1cccc(C(O)CNC(=O)CC2CCCCC2)c1` (centres undefined): the INHIBITION is -143%.
As for `Cc1nccc(-c2cccc(-c3ccn(CC4CCNC4)n3)c2)n1` (centres undefined), the INHIBITION is recorded as -137%.
In the case of `CCc1nnc(Nc2cccc(C3CCN(CC4CC4)CC3)n2)s1`, the INHIBITION is recorded as 3.36%.
Regarding `CCC[C@@H]1CN(C(=O)c2cc3ccccc3cc2O)C[C@H]1N(C)C`, the INHIBITION is 52.8%.
With `Cc1cc(-c2cnc(N3CCC(O)CC3)nc2C(C)C)on1`, the INHIBITION is 13.7%.
For `CCc1nc(CC(=O)N2CCn3c(CC)nnc3C2)cs1` the value was 52%.
To `c1cnc2c(c1)cc([C@H]1CCCO1)n2CCN1CCCCC1` belongs 25.8%; to `CC(C)Cc1ncc2c(n1)CN(c1cc(NCCO)nc(N)n1)C2`, -42.2%; to `CCOCCN1CCC(C(=O)c2cc(F)ccc2F)CC1`, 5.36%.
For the compound `O=C([C@H]1C[C@H]2OCC[C@H]2N(CC2CCOCC2)C1)N1CCCCO1`, the INHIBITION is -23.2%.
For `c1cnnc(N2CCCC2CNCc2cccs2)c1` (centres undefined), the INHIBITION came out at 55.7%.
Regarding `COCC(=O)Nc1ccc(C)cc1-c1nc(C2CC2)no1`, the INHIBITION is on record as -92.7%.
Regarding `N[C@H]1CN(Cc2cnc(N3CCCC3)nc2)C[C@@H]1C1CC1`, the INHIBITION is -9%.
As for `COc1cc(C2c3c(n[nH]c3C)N=C3COC(=O)C32)cc2c1OCO2` (centres undefined), the INHIBITION is listed as -31.7%.
